This is an account of results in PubChem BioAssay (Tox21).

Molecules are shown by their SMILES. Inconclusive results are not listed. Where a call stands in place of a potency, no number is given. Activity calls are given as the source filed them. Calls follow the shape of the dose curve; as a rule, active = well fitted activation curve with a large enough effect in the repeat runs; inconclusive = weak or mixed curves; inactive = flat fitted curve, though single readings scatter.
Potency is read from the fitted curve at half-maximal effect.

The first assay can be described thus: A CellTox Green Cytotoxicity Assay to monitor cytotoxicity in HEK293 cells - 32 hour (AID 1224881). Also: nearly all actives have a fitted effect of over 40% in size. As to conditions: CellTox Green fluorescence; series mostly up to 76.8 µM. A digest of the protocol:
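Read-out: fluorescence of a cell-impermeant cyanine dye staining DNA of dead cells, proportional to cytotoxicity. HEK293, 600 cells/well with reagent, compound (23 nL DMSO) added after 5 h; reads at 0, 8, 16, 24, 32, 40 h.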
Regarding `C=C(C)CCO`, the Potency entry is “inactive”.

Turning to `CSc1ccc(O)cc1C`, the Potency entry is “inactive”. In the case of `Cc1cccc2c1ccc1ccccc12`, the Potency result was “inactive”. With `CCCCCCCCCCCCCCCCC(C(=O)O)C(O)(CC(=O)O)C(=O)O` (stereo unspecified), the Potency entry was “inactive”.

Turning to `NCc1cccc(C2CCN(C(=O)c3ccc(C#Cc4ccccc4F)o3)CC2)c1`, the Potency is 49 µM (active).

Consider `C=C1C(CCl)(CCl)C2(Cl)C(Cl)C(Cl)C1(Cl)C2(Cl)Cl` (stereo unspecified), for which the Potency was 48.4 µM (active). On to `CCN(CC)c1ccc(C=O)c(O)c1`, for which the Potency entry was “inactive”. On to `O=C(NCc1ncc(C(F)(F)F)cc1Cl)c1c(Cl)cccc1Cl`, for which the Potency entry is “inactive”. Still for that read-out and setting: to `CCC(C)(C)c1ccc(CC(C)CN2C[C@@H](C)O[C@@H](C)C2)cc1` (stereo partly specified) belongs 23.9 µM (active); to `CC(C)(C)c1ccc(OC2CCCCC2O)cc1` (stereo unspecified), 49 µM (active); to `C=C1CC[C@H]2O[C@]2(C)CC[C@@H]2[C@@H]1CC2(C)C`, “inactive”. For `O=C(CCCCCCCCc1cccnc1)N1CCC(C=C(c2ccccc2)c2ccccc2)CC1`, the Potency result was “inactive”. For the compound `CN(C)CCOc1ccc(/C(=C(/CCCl)c2ccccc2)c2ccccc2)cc1`, the Potency is 40.9 µM (active). With `O=C1OC(O)C(C(Cl)Cl)=C1Cl` (stereo unspecified), the Potency entry was “inactive”. `CCc1c(C)cc(N)c(CC)c1N`: the Potency entry was “inactive”.

`CCC1(C)C(=O)N(Cl)C(=O)N1Cl` (stereo unspecified): the Potency result was “inactive”. Turning to `CCCCCc1ccc(O)cc1`, the Potency was 34.7 µM (active). For the compound `CC(O)(c1ccc(Cl)cc1)c1ccc(Cl)cc1`, the Potency was 49 µM (active). Regarding `c1ccc(-c2ccc(C(c3ccccc3)n3ccnc3)cc2)cc1` (stereo unspecified), the Potency result was “inactive”.

Take `CN(C/C=C/c1ccccc1)Cc1cccc2ccccc12`: the Potency is 19 µM (active). Turning to `CC(C)c1ccc2sc3ccccc3c(=O)c2c1`, the Potency result was “inactive”.

Take `CC(C)=NNC(N)=S`: the Potency result is “inactive”. In the case of `CCC(=O)OC/C=C(\C)CCC=C(C)C`, the Potency result was “inactive”.

The nature of a further assay: A CellTox Green Cytotoxicity Assay to monitor cytotoxicity in HepG2 cells - 0 hour (AID 1224882). Also: nearly all actives have a fitted effect of over 35% in size. As to conditions: CellTox Green fluorescence; series mostly up to 76.8 µM. A digest of the protocol: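 HepG2, 600 cells/well premixed w/ CellTox Green; 5 h settle, 37 C/5% CO2; pintool cpd add (DMSO); 37 C, 40 h; fluorescence read at 0, 8, 16, 24, 32, 40 h.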
Regarding `C=C(C)CCO`, the Potency entry is “inactive”. As for `CSc1ccc(O)cc1C`, the Potency result is “inactive”. In the case of `Cc1cccc2c1ccc1ccccc12`, the Potency entry was “inactive”. As for `CCCCCCCCCCCCCCCCC(C(=O)O)C(O)(CC(=O)O)C(=O)O` (stereo unspecified), the Potency result is “inactive”. The same measure, in the same setting: to `C=C1C(CCl)(CCl)C2(Cl)C(Cl)C(Cl)C1(Cl)C2(Cl)Cl` (stereo unspecified) belongs “inactive”; to `CCCCCCCCCCCCN1CCCC1=O`, “inactive”; to `CCN(CC)c1ccc(C=O)c(O)c1`, “inactive”. Regarding `O=C(NCc1ncc(C(F)(F)F)cc1Cl)c1c(Cl)cccc1Cl`, the Potency entry was “inactive”.

In the case of `Cc1ccc(Cl)c(N)c1Cl`, the Potency result was “inactive”.

As for `CC1=C(/C=C/C(C)=C/C=C/C(C)=C\C(=O)O)C(C)(C)CCC1`, the Potency result was “inactive”. `O=C(Cl)c1ccc(Cl)cc1Cl`: the Potency entry is “inactive”. For the compound `C=CC(=O)O[C@H]1C[C@@H]2CC[C@@]1(C)C2(C)C`, the Potency entry was “inactive”.

Turning to `O=C(CCCCCCCCc1cccnc1)N1CCC(C=C(c2ccccc2)c2ccccc2)CC1`, the Potency result is “inactive”. For the compound `O=C1OC(O)C(C(Cl)Cl)=C1Cl` (stereo unspecified), the Potency result was “inactive”. With `Cc1ccc(C2OC[C@@H]3OC(c4ccc(C)cc4)O[C@H]([C@H](O)CO)[C@@H]3O2)cc1` (stereo partly specified), the Potency result is “inactive”. Consider `CCC1(C)C(=O)N(Cl)C(=O)N1Cl` (stereo unspecified), for which the Potency result was “inactive”. Take `CCCCCc1ccc(O)cc1`: the Potency entry was “inactive”. In the case of `CC(O)(c1ccc(Cl)cc1)c1ccc(Cl)cc1`, the Potency entry is “inactive”. Take `CN(C/C=C/c1ccccc1)Cc1cccc2ccccc12`: the Potency was 19 µM (active). For `CC(C)c1ccc2sc3ccccc3c(=O)c2c1`, the Potency entry is “inactive”.

For the compound `C1=CCCC1`, the Potency entry was “inactive”.

`CC(C)=NNC(N)=S`: the Potency result is “inactive”. Still for that read-out and setting: the entry for `CCC(=O)OC/C=C(\C)CCC=C(C)C` is “inactive”.
